From PubChem BioAssay (EPA / NIEHS)
Values joined by “and” are separate entries in the source; they are usually repeats but may differ in a detail not shown here. Equal values may be shown once. Inconclusive results are not listed. A structure can be active in one record and inactive in another. Active and inactive are the calls of the source. The calls were made as follows, unless noted: active = hit-call score of the fitted dose curve at least 0.9, where 1 is the maximum; inconclusive = response in the unintended direction; inactive = score below 0.9.

How the values were obtained:
[1] = target: Peroxisome proliferator-activated receptor gamma (Homo sapiens) (UniProt P37231); assay: NVS_NR_hPPARg: NovaScreen (NVS) Nuclear Receptor Binding Assay for human Peroxisome Proliferator-activated Receptor gamma (PPARg) (AID 2283370)
How it was run: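 Fluorescence polarization readout of ligand binding to extracted human PPARg, measured at 2 h. Duplicate single-point screen at 25 uM, then concentration-series retesting; activity defined as signal loss versus DMSO.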

[2] = target: Estrogen receptor beta (Homo sapiens) (UniProt Q92731); assay: OT_ER_ERbERb_1440: Odyssey Thera (OT) 24-hour HEK293T Protein-Complementation Assay for Estrogen Receptor-beta/-beta Homodimer (AID 2283380);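 also: fluorescence gain from ER beta LBD homodimer complementation read by laser scanning cytometry; scored as signal increase over DMSO baseline for both agonists and antagonists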
How it was run: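 HEK293T cells stably expressing human ER-beta LBD (aa 310-547) PCA homodimer pair, dosed 24 h; formaldehyde-fixed, Draq5-stained. Readout: increase in nuclear (agonist) or nuclear plus cytoplasmic (antagonist) fluorescence intensity versus DMSO, gain-of-signal fitting.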

[3] = target: Bile acid receptor (Homo sapiens) (UniProt Q96RI1); assay: OT_FXR_FXRSRC1_0480: Odyssey Thera (OT) 8-hour HEK293T Protein-Complementation Assay for Farnesoid X receptor/SRC-1 Co-activator (AID 2283383)
How it was run: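 Human kidney HEK293T cells carried FXR/SRC-1 fragment-complementation constructs. Compounds were added and incubated 8 h. Reporter reassembly upon receptor–co-activator interaction was then quantified by fluorescence, with curves fitted in the positive direction relative to DMSO.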

[4] = target: Bile acid receptor (Homo sapiens) (UniProt Q96RI1); assay: OT_FXR_FXRSRC1_1440: Odyssey Thera (OT) 24-hour HEK293T Protein-Complementation Assay for Farnesoid X receptor/SRC-1 Co-activator (AID 2283384)
How it was run: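 Compounds are applied to human kidney HEK293T cells expressing bait and prey fused to reporter protein fragments; after 24 h, reconstituted reporter fluorescence is measured. Activity is fitted as signal gain over DMSO.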

[5] = target: Retinoic acid receptor RXR-alpha (Homo sapiens) (UniProt P19793); assay: OT_NURR1_NURR1RXRa_1440: Odyssey Thera (OT) 24-hour HEK293T Protein Complementation Assay for Nurr1/retinoid X receptor (RXR) (AID 2283386)
How it was run: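 Interaction of Nurr1 with RXRα brings fused reporter fragments together in human HEK293T cells, restoring a functional reporter. Fluorescence intensity is measured 24 h after chemical treatment, and values are analysed in the positive direction against DMSO.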

[6] = target: Peroxisome proliferator-activated receptor gamma (Homo sapiens) (UniProt P37231); assay: OT_PPARg_PPARgSRC1_0480: Odyssey Thera (OT) 8-hour Protein-Complementation Assay for Peroxisome Proliferator-activated Receptor Gamma / SRC-1 Co-activator (AID 2283387);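 also: nuclear to cytoplasmic split Venus YFP fluorescence ratio reporting PPARg SRC-1 interaction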
How it was run: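 HEK293T transiently transfected with PPARg and SRC-1 fused to Venus YFP fragments, compounds 8 h at 37C. Fixed, Draq5-stained cells imaged; nuclear/cytoplasmic 488 nm fluorescence ratio over at least 350 cells per image; gain fitted versus DMSO.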

[7] = target: Peroxisome proliferator-activated receptor gamma (Homo sapiens) (UniProt P37231); assay: OT_PPARg_PPARgSRC1_1440: Odyssey Thera (OT) 24-hour Protein-Complementation Assay for Peroxisome Proliferator-activated Receptor Gamma/ SRC-1 Co-activator (AID 2283388)
How it was run: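 Readout is the 488 nm N/C fluorescence ratio from fixed, Draq5-stained HEK293T cells after 24 h compound exposure. Cells carried transiently transfected PPARg and SRC-1 fused to Venus fragments, transfected 48 h before treatment.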

[8] = target: human Serotonin Transporter (SERT), SLC6A4 (gene 6532) (UniProt P31645); assay: NVS_TR_hSERT: NovaScreen (NVS) Transporter Assay for human Serotonin Transporter (SERT) (AID 2283372)
How it was run: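 Radioligand binding to native SERT in human platelet membranes, read by filter-based scintillation counting 1 h after dosing. Primary screen in duplicate at 25 uM; actives followed up in concentration series; loss of signal versus DMSO baseline.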

[9] = CEETOX_H295R_OHPREG: CeeTox H295R High-throughput Steroidogenesis Assay for OH-Pregnenolone (OHPREG) (AID 2283434; active = hit-call score of the fitted dose curve at least 0.9, where 1 is the maximum; inactive = score below 0.9); settings: actives raise or lower the signal
How it was run: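 Human adrenal H295R cells were prestimulated 48 h with 10 uM forskolin, then exposed 48 h to chemical in 0.1% DMSO. Medium 17alpha-hydroxypregnenolone was quantified by HPLC-MS/MS after MTBE extraction; bidirectional fitting versus DMSO baseline.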

[10] = target: human Adenosine Transporter (Adot), SLC29A1 (gene 2030) (UniProt Q99808); assay: NVS_TR_hAdoT: NovaScreen (NVS) Transporter Assay for human Adenosine Transporter (Adot) (AID 2283368)
How it was run: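 U937-derived membranes, cell-free radioligand binding, filter scintillation 1 h after dosing. 25 uM duplicate screen; hits (e.g. 30% inhibition) run in concentration-response up to 50 uM; loss of signal versus DMSO.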

[11] = target: Agonist Androgen Response Element (ARE), AR (gene 367) (UniProt P10275); assay: OT_AR_ARELUC_AG_1440: Odyssey Thera (OT) 24-hour CHO-K1 Luciferase Assay for Agonist Androgen Response Element (ARE) (AID 2283379)
How it was run: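 Seed CHO-K1 cells; dose compounds for 24 h; add D-luciferin plus ATP in PBS; read luminescence. Signal increase relative to vehicle defines agonist activity, with at least 3 replicate wells per sample.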

[12] = target: human Dopamine Transporter (DAT), SLC6A3 (gene 6531) (UniProt Q01959); assay: NVS_TR_hDAT: NovaScreen (NVS) Transporter Assay for human Dopamine Transporter (DAT) (AID 2283374);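 also: activity means loss of bound radioligand signal relative to DMSO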
How it was run: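 Cell-free radioligand binding to extracted human DAT protein, read 1 h after dosing by filter-based scintillation counting. Loss of specific binding scored against DMSO baseline; primary screen in duplicate at 25 uM, actives then run in concentration series.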

[13] = target: Estrogen receptor (Homo sapiens) (UniProt P03372); assay: OT_ERa_GFPERaERE_0120: Odyssey Thera (OT) 2-hour HeLa Transcription Induction Assay for Estrogen Receptor (AID 2283382)
How it was run: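 HeLa, 384-well, 2 h chemical exposure; GFP reporter induction (ERE), fluorescence microscopy; high content image analysis; positive fitting direction vs DMSO.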

[14] = target: Retinoic acid receptor RXR-alpha (Homo sapiens) (UniProt P19793); assay: OT_NURR1_NURR1RXRa_0480: Odyssey Thera (OT) 8-hour HEK293T Protein Complementation Assay for Nurr1/retinoid X receptor (RXR) (AID 2283385)
How it was run: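 8 h compound exposure, HEK293T; Nurr1/RXRα fragment complementation; fluorescence intensity; positive fitting direction vs DMSO baseline.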

[15] = CEETOX_H295R_11DCORT: CeeTox H295R High-throughput Steroidogenesis Assay for 11-Deoxycortisol (11DCORT) (AID 2283432; active = hit-call score of the fitted dose curve at least 0.9, where 1 is the maximum; inactive = score below 0.9;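 as to AC50: 11-deoxycortisol secreted into the medium measured by LC-MS/MS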); settings: actives raise or lower the signal
How it was run: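 H295R cells prestimulated 48 h with 10 uM forskolin, then exposed 48 h to chemical in 0.1% DMSO. 11-Deoxycortisol in medium quantified by HPLC-MS/MS after MTBE extraction; bidirectional fit versus DMSO. MTT viability read in same wells.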

[16] = test system: rat Norepinephrine Transporter (NET), gene 83511; assay: NVS_TR_rNET: NovaScreen (NVS) Transporter Assay for rat Norepinephrine Transporter (NET) (AID 2283373)
How it was run: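 Rat forebrain membranes; radioligand binding measured by filter-based scintillation counting 1 hour after dosing. Loss of specific binding versus DMSO baseline scored; primary screen in duplicate at 25 uM, actives followed up in concentration series.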

[17] = target: Norway rat Vesicular Monoamine Transporter (VMAT2), neurotransmitter transporter, Slc18a2 (gene 25549) (UniProt Q01827); assay: NVS_TR_rVMAT2: NovaScreen (NVS) Transporter Assay for Norway rat Vesicular Monoamine Transporter (VMAT2), neurotransmitter transporter (AID 2283376);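 also: actives lower the bound radioligand signal below the DMSO level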
How it was run: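 Rat forebrain tissue preparation used in a cell-free radioligand binding format; displacement read by filter-based scintillation counting 1 hour after dosing. Primary screen in duplicate at 25 uM, actives then run in concentration series; loss of signal versus DMSO baseline.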

[18] = target: human Norepinephrine Transporter (NET), SLC6A2 (gene 6530) (UniProt P23975); assay: NVS_TR_hNET: NovaScreen (NVS) Transporter Assay for human Norepinephrine Transporter (NET) (AID 2283377);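 also: cell-free membrane protein extracted from CHO cells expressing human NET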
How it was run: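 Radioligand binding to human NET in cell-free CHO-derived protein preparations, read by filter-based scintillation counting 1 hour after dosing. Loss of signal versus DMSO baseline indicated displacement; primary screening in duplicate at 25 uM, actives then titrated.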

[19] = target: rat Serotonin Transporter (SERT), Slc6a4 (gene 25553) (UniProt P31652); assay: NVS_TR_rSERT: NovaScreen (NVS) Transporter Assay for rat Serotonin Transporter (SERT) (AID 2283375)
How it was run: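 Radioligand binding with competitive displacement on rat forebrain membrane preparations, counted by filtration and scintillation after 1 h. Primary single-point duplicates at 25 uM; active chemicals followed up in concentration-response. DMSO served as baseline.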

Measured: AC50

human Norepinephrine Transporter (NET), SLC6A2 (gene 6530), sequence (P23975 whole entry, looked up): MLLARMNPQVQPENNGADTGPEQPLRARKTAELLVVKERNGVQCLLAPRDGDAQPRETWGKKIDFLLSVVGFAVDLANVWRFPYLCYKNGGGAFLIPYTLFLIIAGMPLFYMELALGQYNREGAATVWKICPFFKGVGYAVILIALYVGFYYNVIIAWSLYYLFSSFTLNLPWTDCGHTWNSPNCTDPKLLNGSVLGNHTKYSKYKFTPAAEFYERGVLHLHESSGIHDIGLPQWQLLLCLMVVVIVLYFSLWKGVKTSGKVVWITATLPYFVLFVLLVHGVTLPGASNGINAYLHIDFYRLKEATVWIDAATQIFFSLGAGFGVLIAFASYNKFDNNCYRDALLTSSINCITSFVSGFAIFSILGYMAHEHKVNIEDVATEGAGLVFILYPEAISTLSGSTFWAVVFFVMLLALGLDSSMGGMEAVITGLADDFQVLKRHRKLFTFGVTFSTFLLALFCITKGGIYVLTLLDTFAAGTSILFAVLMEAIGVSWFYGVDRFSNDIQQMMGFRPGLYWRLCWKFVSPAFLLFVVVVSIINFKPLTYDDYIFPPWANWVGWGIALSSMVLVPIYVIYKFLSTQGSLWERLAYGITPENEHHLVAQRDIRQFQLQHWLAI
rat Serotonin Transporter (SERT), Slc6a4 (gene 25553), sequence (P31652 whole entry, looked up): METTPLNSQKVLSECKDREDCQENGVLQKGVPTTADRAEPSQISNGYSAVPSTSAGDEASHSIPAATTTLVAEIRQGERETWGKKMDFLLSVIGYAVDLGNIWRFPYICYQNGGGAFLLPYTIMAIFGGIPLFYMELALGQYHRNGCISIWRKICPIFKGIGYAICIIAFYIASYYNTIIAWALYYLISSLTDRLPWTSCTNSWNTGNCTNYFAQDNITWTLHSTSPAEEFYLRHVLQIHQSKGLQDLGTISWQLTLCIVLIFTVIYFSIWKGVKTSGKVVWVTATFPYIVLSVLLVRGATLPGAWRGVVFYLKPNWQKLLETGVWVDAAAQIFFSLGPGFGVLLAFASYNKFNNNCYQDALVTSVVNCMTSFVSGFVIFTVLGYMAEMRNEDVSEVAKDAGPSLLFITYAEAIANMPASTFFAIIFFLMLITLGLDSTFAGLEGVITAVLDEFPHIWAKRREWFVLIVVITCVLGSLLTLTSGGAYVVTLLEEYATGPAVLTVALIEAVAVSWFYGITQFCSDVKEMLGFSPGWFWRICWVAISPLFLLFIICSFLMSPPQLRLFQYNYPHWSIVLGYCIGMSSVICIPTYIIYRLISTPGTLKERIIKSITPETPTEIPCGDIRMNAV
Estrogen receptor beta (Homo sapiens), sequence (Q92731 whole entry, looked up, the tested form may be a part): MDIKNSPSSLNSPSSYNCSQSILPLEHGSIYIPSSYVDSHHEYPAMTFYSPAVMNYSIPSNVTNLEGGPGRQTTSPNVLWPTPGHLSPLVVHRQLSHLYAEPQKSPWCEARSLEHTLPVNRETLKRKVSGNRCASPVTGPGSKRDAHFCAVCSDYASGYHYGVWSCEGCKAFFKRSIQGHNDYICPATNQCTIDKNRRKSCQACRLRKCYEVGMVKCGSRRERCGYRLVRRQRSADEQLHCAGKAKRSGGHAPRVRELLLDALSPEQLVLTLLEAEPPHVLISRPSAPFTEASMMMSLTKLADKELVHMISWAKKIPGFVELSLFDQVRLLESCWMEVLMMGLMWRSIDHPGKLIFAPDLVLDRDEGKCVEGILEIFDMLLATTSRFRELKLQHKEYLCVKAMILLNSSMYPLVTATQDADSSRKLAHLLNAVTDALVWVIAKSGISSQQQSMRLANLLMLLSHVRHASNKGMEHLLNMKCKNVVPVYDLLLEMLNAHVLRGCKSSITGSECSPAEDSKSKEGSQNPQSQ
Retinoic acid receptor RXR-alpha (Homo sapiens), sequence (P19793 whole entry, looked up, the tested form may be a part): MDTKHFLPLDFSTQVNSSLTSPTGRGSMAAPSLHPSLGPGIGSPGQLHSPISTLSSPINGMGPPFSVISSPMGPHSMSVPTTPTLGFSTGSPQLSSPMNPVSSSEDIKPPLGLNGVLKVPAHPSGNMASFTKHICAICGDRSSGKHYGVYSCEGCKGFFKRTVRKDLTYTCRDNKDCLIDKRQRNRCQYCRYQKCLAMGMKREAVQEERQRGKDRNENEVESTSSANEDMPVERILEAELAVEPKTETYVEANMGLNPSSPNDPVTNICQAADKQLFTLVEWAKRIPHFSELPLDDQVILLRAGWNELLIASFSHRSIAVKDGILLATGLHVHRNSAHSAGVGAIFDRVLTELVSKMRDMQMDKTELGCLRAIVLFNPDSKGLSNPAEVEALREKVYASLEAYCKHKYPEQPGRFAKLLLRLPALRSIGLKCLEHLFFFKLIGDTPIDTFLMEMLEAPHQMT
Peroxisome proliferator-activated receptor gamma (Homo sapiens), sequence (P37231 whole entry, looked up, the tested form may be a part): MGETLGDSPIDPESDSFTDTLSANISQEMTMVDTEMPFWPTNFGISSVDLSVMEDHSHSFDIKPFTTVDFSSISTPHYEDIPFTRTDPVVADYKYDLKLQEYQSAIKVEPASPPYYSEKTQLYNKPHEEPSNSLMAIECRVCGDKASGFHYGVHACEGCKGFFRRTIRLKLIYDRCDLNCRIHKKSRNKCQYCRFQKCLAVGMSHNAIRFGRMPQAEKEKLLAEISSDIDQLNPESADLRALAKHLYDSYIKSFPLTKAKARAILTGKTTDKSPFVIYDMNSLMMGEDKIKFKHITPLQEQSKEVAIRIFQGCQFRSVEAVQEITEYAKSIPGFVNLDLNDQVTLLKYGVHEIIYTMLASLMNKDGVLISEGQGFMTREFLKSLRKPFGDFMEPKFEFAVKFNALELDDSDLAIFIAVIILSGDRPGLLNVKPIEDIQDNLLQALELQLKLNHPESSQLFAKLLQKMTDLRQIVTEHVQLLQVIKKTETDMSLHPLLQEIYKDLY
Bile acid receptor (Homo sapiens), sequence (Q96RI1 whole entry, looked up, the tested form may be a part): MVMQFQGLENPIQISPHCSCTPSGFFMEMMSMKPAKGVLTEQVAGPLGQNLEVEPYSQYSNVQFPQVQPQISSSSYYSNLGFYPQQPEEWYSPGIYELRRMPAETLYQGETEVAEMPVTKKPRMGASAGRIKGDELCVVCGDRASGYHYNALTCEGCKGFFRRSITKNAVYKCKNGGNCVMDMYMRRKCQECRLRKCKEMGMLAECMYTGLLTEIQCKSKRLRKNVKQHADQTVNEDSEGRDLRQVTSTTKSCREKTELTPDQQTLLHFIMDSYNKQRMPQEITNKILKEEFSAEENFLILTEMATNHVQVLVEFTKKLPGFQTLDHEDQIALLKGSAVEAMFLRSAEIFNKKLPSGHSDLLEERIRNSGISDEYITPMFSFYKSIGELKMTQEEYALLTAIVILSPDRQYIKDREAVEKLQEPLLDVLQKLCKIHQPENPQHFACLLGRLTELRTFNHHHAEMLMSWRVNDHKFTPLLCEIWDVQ
Estrogen receptor (Homo sapiens), sequence (P03372 whole entry, looked up): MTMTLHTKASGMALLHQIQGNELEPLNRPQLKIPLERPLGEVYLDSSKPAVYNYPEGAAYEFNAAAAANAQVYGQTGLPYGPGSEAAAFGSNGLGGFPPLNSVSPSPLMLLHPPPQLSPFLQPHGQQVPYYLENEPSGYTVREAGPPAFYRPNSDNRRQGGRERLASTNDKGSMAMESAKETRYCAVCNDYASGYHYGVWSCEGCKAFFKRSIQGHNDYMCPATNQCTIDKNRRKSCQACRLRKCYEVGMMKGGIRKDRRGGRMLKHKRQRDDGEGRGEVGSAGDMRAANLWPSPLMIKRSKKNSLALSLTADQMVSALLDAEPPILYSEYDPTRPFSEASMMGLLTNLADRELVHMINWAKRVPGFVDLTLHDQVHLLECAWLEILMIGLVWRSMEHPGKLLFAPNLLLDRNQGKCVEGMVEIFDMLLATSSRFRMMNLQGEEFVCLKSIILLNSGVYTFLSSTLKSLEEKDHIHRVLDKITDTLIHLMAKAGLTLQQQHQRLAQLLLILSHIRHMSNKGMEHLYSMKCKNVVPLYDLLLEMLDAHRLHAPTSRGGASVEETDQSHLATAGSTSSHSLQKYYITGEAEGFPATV
human Dopamine Transporter (DAT), SLC6A3 (gene 6531), sequence (Q01959 whole entry, looked up): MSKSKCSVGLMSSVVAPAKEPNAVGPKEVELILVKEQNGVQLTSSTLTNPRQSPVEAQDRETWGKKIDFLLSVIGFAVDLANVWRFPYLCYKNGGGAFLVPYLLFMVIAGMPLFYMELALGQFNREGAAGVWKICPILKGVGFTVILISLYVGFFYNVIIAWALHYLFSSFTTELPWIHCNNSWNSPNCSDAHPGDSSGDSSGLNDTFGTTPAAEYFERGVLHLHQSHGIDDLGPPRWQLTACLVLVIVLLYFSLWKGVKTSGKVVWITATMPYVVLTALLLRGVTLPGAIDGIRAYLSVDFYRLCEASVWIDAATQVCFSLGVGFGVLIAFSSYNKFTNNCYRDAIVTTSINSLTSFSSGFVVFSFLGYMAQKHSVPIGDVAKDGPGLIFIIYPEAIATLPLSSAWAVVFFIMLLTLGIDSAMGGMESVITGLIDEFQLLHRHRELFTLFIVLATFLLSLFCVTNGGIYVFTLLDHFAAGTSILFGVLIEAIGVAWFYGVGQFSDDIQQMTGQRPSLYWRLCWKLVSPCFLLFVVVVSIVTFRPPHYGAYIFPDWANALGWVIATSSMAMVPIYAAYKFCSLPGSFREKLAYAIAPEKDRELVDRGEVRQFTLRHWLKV
human Adenosine Transporter (Adot), SLC29A1 (gene 2030), sequence (Q99808 whole entry, looked up): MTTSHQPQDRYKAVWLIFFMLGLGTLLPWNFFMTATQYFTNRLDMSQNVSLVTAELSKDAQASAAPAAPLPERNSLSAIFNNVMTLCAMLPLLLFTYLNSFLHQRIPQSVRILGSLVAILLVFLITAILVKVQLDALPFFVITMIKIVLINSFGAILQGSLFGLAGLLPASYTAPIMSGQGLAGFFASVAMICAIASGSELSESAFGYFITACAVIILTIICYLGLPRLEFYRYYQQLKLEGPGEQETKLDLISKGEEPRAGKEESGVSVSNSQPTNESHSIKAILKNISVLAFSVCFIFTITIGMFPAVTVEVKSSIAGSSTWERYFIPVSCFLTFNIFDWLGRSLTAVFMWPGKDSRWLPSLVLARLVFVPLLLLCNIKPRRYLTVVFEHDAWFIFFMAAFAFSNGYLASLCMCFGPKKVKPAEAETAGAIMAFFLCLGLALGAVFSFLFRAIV

CN(C)c1ccc(C(=O)c2ccc(N(C)C)cc2)cc1
active: [1] 25 µM | [3] 49 µM | [4] 0.699 µM
inactive: [2] | [5] | [6] | [7]

O=[N+]([O-])c1ccc(Oc2ccc(Cl)cc2Cl)cc1
inactive: [8] | [2] | [6] | [7] | [9]

CCNS(=O)(=O)C(F)(F)C(F)(F)C(F)(F)C(F)(F)C(F)(F)C(F)(F)C(F)(F)C(F)(F)F
inactive: [10] | [1] | [11] | [3] | [6] | [7]

Cn1cc(-c2ccccc2)c(=O)c(-c2cccc(C(F)(F)F)c2)c1
inactive: [1] | [8] | [13] | [14] | [6] | [7] | [15] | [9]
active: [12] 16.5 µM

CCC(C)c1ccc(O)cc1 (stereo not drawn)
active: [12] 4.96 µM | [18] 9.53 µM | [2] 28.2 µM
inactive: [16] | [17] | [3] | [4] | [14] | [5] | [15] | [9]

Cc1cccc(N)c1N
active: [1] 0.00229 µM | [18] 5.57 µM | [3] 42.8 µM | [4] 49.3 µM | [6] 31.9 µM and 66.9 µM | [9] 27 µM
inactive: [2] | [5] | [7] | [15]

O=C(Oc1ccc(Br)cc1)N1CCN2CCC1CC2
active: [8] 1.91 µM | [12] 8.54 µM | [19] 1.01 µM | [18] 12.8 µM | [15] 6.83 µM
inactive: [1] | [13] | [14] | [5] | [6] | [7]

c1ccc(N=Nc2ccccc2)cc1
inactive: [1] | [14] | [6] | [7] | [15] | [9]

Nc1ccc(Cl)cc1N
active: [18] 38.9 µM | [3] 35.3 µM | [4] 33.8 µM | [14] 39.2 µM | [6] 45.3 µM | [9] 1.41 µM
inactive: [1] | [11] | [14] | [6] | [7] | [15]

[Cl-].[Cl-].[Hg+2]
active: [10] 5.1 µM | [12] 25 µM | [19] 25 µM | [18] 0.372 µM | [13] 21.5 µM
inactive: [2] | [6] | [7]

O=C(N[C@H](c1ccccc1)[C@@H]1CN2CCC1CC2)c1c(Cl)ccc(C(F)(F)F)c1Cl
inactive: [2] | [3] | [6] | [7]
active: [8] 1.52 µM | [16] 26.4 µM | [12] 23.1 µM | [19] 0.359 µM | [18] 13.3 µM

CC(C)(C)OOC(=O)c1ccccc1
inactive: [1] | [18] | [2] | [6] | [7]

O=C(Nc1ccccc1)c1ccccc1I
inactive: [1] | [2] | [13] | [6] | [7]
active: [18] 11.2 µM | [15] 27.8 µM | [9] 32.3 µM

Nc1ccc(Oc2ccc(N)cc2)cc1
active: [12] 3.25 µM | [15] 24.2 µM | [9] 5.04 µM
inactive: [1] | [2] | [6] | [7]

CC(C)COC(=O)c1ccccc1C(=O)OCC(C)C
active: [13] 13 µM | [3] 17.7 µM
inactive: [1] | [2] | [4] | [14] | [5] | [6] | [7]
